# About 410 targets per protein were measured; listed, in parts, are those with the strongest signals and a random draw of the rest.
# Tests used:
# Test in all cases: glycan array binding signal (z-score within array); higher = stronger binding
# Settings in all cases: glycan notation: IUPAC condensed, linker removed
# [1] = target: GlcA3S(b1-3)Gal(b1-4)GlcNAc(b1-2)Man
# Summary of the method: (§1)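 The binding signal is a Z-score computed within each array. Data were drawn from 3228 arrays in the Consortium for Functional Glycomics database, restricted to those with a known protein sequence. Scores were averaged over arrays of the same protein sequence at different concentrations or buffers, and over linkers, and negative values can be taken as non-binding.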
# [2] = target: GlcA3S(b1-3)Gal(b1-4)GlcNAc(b1-3)Gal(b1-4)Glc
# Summary of the method: as §1
# [3] = target: GlcNAc(b1-2)[GlcNAc(b1-4)]Man(a1-3)[GlcNAc(b1-4)][GlcNAc(b1-2)Man(a1-6)]Man(b1-4)GlcNAc(b1-4)GlcNAc
# Summary of the method: as §1
# [4] = target: GlcNAc(b1-3)Gal(b1-4)GlcNAc(b1-3)Gal(b1-4)GlcNAc(b1-2)Man(a1-3)[GlcNAc(b1-3)Gal(b1-4)GlcNAc(b1-3)Gal(b1-4)GlcNAc(b1-2)Man(a1-6)]Man(b1-4)GlcNAc(b1-4)[Fuc(a1-6)]GlcNAc
# Summary of the method: as §1
# [5] = target: GlcNAc(b1-3)Gal(b1-4)GlcNAc(b1-6)[Gal(b1-3)]GalNAc
# Summary of the method: as §1
# [6] = target: GlcNAc(b1-3)Gal(b1-4)GlcNAc(b1-6)[GlcNAc(b1-3)]Gal(b1-4)GlcNAc
# Summary of the method: as §1
# [7] = target: Man(a1-2)Man(a1-2)Man(a1-3)Man
# Summary of the method: as §1
# [8] = target: Man(a1-2)Man(a1-2)Man(a1-6)[Man(a1-3)]Man
# Summary of the method: as §1
# [9] = target: Man(a1-2)Man(a1-3)[Man(a1-2)Man(a1-6)]Man(a1-6)[Man(a1-2)Man(a1-2)Man(a1-3)]Man(b1-4)GlcNAc(b1-4)GlcNAc
# Summary of the method: as §1
# [10] = target: Man(a1-2)Man(a1-6)[Man(a1-3)]Man(a1-6)[Man(a1-2)Man(a1-2)Man(a1-3)]Man
# Summary of the method: as §1
# [11] = target: Man(a1-3)[Man(a1-6)]Man(a1-6)[Man(a1-2)Man(a1-3)]Man(b1-4)GlcNAc(b1-4)GlcNAc
# Summary of the method: as §1
# [12] = target: Neu5Ac(a2-3)Gal(b1-3)GlcNAc(b1-3)GalNAc
# Summary of the method: as §1
# [13] = target: Neu5Ac(a2-3)Gal(b1-3)[GlcNAc(b1-6)]GalNAc
# Summary of the method: as §1
# [14] = target: Neu5Ac(a2-3)Gal(b1-4)GlcNAc(b1-2)Man(a1-3)[Neu5Ac(a2-3)Gal(b1-4)GlcNAc(b1-2)Man(a1-6)]Man(b1-4)GlcNAc(b1-4)[Fuc(a1-6)]GlcNAc
# Summary of the method: as §1
# [15] = target: Neu5Ac(a2-3)Gal(b1-4)GlcNAc(b1-2)[Neu5Ac(a2-3)Gal(b1-4)GlcNAc(b1-4)]Man(a1-3)[GlcNAc(b1-4)][Neu5Ac(a2-3)Gal(b1-4)GlcNAc(b1-2)[Neu5Ac(a2-3)Gal(b1-4)GlcNAc(b1-6)]Man(a1-6)]Man(b1-4)GlcNAc(b1-4)GlcNAc
# Summary of the method: as §1
# [16] = target: Neu5Ac(a2-3)Gal(b1-4)GlcNAc(b1-3)Gal(b1-4)GlcNAc(b1-3)Gal(b1-4)GlcNAc(b1-2)Man(a1-3)[Neu5Ac(a2-3)Gal(b1-4)GlcNAc(b1-3)Gal(b1-4)GlcNAc(b1-3)Gal(b1-4)GlcNAc(b1-2)Man(a1-6)]GalNAc
# Summary of the method: as §1
# [17] = target: Neu5Ac(a2-3)Gal(b1-4)GlcNAc(b1-3)Gal(b1-4)GlcNAc(b1-3)GalNAc
# Summary of the method: as §1
# [18] = target: Neu5Ac(a2-3)Gal(b1-4)GlcNAc(b1-3)GalNAc
# Summary of the method: as §1
# [19] = target: Neu5Ac(a2-3)Gal(b1-4)[Fuc(a1-3)]GlcNAc
# Summary of the method: as §1
# [20] = target: Neu5Ac(a2-3)Gal(b1-4)[Fuc(a1-3)]GlcNAc(b1-3)Gal(b1-4)GlcNAc
# Summary of the method: as §1
# [21] = target: Neu5Ac(a2-3)Gal(b1-4)[Fuc(a1-3)]GlcNAc(b1-6)[Gal(b1-3)]GalNAc
# Summary of the method: as §1
# [22] = target: Neu5Ac(a2-3)Gal(b1-4)[Fuc(a1-3)]GlcNAc(b1-6)[Neu5Ac(a2-3)Gal(b1-3)]GalNAc
# Summary of the method: as §1
# [23] = target: Neu5Ac(a2-3)Gal(b1-4)[Fuc(a1-3)]GlcNAc6S
# Summary of the method: as §1
# [24] = target: Neu5Ac(a2-3)[GalNAc(b1-4)]Gal(b1-4)GlcNAc(b1-3)GalNAc
# Summary of the method: as §1
# [25] = target: Neu5Ac(a2-6)Gal(b1-4)GlcNAc(b1-2)Man(a1-3)Man(b1-4)GlcNAc(b1-4)GlcNAc
# Summary of the method: as §1
# [26] = target: Neu5Ac(a2-6)Gal(b1-4)GlcNAc(b1-2)Man(a1-3)[Gal(b1-4)GlcNAc(b1-2)Man(a1-6)]Man(b1-4)GlcNAc(b1-4)GlcNAc
# Summary of the method: as §1
# [27] = target: Neu5Ac(a2-6)Gal(b1-4)GlcNAc(b1-2)Man(a1-3)[GlcNAc(b1-2)Man(a1-6)]Man(b1-4)GlcNAc(b1-4)GlcNAc
# Summary of the method: as §1
# [28] = target: Neu5Ac(a2-6)Gal(b1-4)GlcNAc(b1-2)Man(a1-6)[GlcNAc(b1-2)Man(a1-3)]Man(b1-4)GlcNAc(b1-4)GlcNAc
# Summary of the method: as §1
# [29] = target: Neu5Ac(a2-6)Gal(b1-4)GlcNAc(b1-3)Gal(b1-4)GlcNAc(b1-3)Gal(b1-4)GlcNAc(b1-2)Man(a1-3)[Neu5Ac(a2-6)Gal(b1-4)GlcNAc(b1-3)Gal(b1-4)GlcNAc(b1-3)Gal(b1-4)GlcNAc(b1-2)Man(a1-6)]GalNAc
# Summary of the method: as §1
# [30] = target: Neu5Ac(a2-8)Neu5Ac(a2-3)[GalNAc(b1-4)]Gal(b1-4)Glc
# Summary of the method: as §1
# [31] = target: Neu5Gc(a2-3)Gal(b1-4)Glc
# Summary of the method: as §1
binder,measurement,setting,value
"Actd5 (Actinidia), P84527 (protein) ISSCNGPCRDLNDCDGQLICIKGKCNDDPQVGTHICRGTTHSHQPGGCKPSGTLTCRGKSYPTYDCSPPVTSSTPAKLTNNDFSEGGDDGGPSECDESYHNNNERIVALSTGWYNGGSRCGKMIRITASNGKSVSAKVVDECDSRHGCDKEHAGQPPCRNNIVDGSNAVWSALGLDKNVGVVDITWSMA",glycan array binding signal (z-score),[1],-0.597
same,glycan array binding signal (z-score),[2],-0.788
same,glycan array binding signal (z-score),[3],-0.558
same,glycan array binding signal (z-score),[4],3.06
same,glycan array binding signal (z-score),[5],-0.776
same,glycan array binding signal (z-score),[6],0.458
same,glycan array binding signal (z-score),[7],0.687
same,glycan array binding signal (z-score),[8],6.66
same,glycan array binding signal (z-score),[9],4.17
same,glycan array binding signal (z-score),[10],3.42
same,glycan array binding signal (z-score),[11],5.03
same,glycan array binding signal (z-score),[12],-0.064
same,glycan array binding signal (z-score),[13],-0.32
same,glycan array binding signal (z-score),[14],-0.173
same,glycan array binding signal (z-score),[15],-0.296
same,glycan array binding signal (z-score),[16],5.66
same,glycan array binding signal (z-score),[17],-0.279
same,glycan array binding signal (z-score),[18],0.374
same,glycan array binding signal (z-score),[19],-0.42
same,glycan array binding signal (z-score),[20],0.65
same,glycan array binding signal (z-score),[21],1.5
same,glycan array binding signal (z-score),[22],-0.33
same,glycan array binding signal (z-score),[23],-0.958
same,glycan array binding signal (z-score),[24],0.22
same,glycan array binding signal (z-score),[25],-0.071
same,glycan array binding signal (z-score),[26],-0.093
same,glycan array binding signal (z-score),[27],-0.252
same,glycan array binding signal (z-score),[28],-0.496
same,glycan array binding signal (z-score),[29],3.79
same,glycan array binding signal (z-score),[30],-0.363
same,glycan array binding signal (z-score),[31],0.046
